ChEMBL document CHEMBL3988442, “University of Dundee, Small-Polar-MMV Screening Library” (2021)
For part of these data: Measured potencies and affinities stand elsewhere.

How the values were obtained:
[1] = target: T1, Methionyl-tRNA synthetase, putative (Leishmania donovani (strain BPK282A1)) (UniProt E9BF75); assay: Leishmania donovani Methionine tRNA synthetase (LdMetRS):v7. Dose response assay; format: functional; set-up: conc 80 nM, time 150 minutes
T1 sequence (whole entry): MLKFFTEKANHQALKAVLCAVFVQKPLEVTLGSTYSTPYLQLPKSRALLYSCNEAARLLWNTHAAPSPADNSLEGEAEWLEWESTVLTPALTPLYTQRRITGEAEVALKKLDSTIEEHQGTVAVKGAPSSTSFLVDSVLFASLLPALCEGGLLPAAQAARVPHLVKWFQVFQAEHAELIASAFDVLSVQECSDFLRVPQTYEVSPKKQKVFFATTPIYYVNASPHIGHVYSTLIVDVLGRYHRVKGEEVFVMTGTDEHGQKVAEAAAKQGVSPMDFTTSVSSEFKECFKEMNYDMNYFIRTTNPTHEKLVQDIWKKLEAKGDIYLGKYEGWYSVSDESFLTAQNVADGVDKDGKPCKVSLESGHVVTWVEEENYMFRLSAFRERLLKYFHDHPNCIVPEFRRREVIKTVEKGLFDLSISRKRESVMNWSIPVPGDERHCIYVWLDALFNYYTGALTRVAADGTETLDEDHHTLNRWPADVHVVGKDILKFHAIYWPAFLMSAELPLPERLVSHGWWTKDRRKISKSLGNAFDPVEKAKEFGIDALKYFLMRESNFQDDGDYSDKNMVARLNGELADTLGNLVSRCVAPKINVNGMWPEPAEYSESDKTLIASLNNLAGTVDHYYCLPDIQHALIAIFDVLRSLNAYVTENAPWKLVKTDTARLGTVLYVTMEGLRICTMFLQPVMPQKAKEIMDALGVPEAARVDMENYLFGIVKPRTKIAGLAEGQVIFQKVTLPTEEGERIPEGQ

[2] = target: Protein translocase subunit SecA (Escherichia coli (strain K12)) (UniProt P10408); assay: Assay to Identify E. coli SecA ATPase Inhibitors; format: functional; set-up: scale not given: direction of the effect not stated beside the values; conditions: 30 µM
[3] = target: T2, Ubiquitin-activating enzyme e1, putative (Leishmania donovani (strain BPK282A1)) (UniProt E9BSI1); assay: Leishmania donovani Ubiquitin Activating Enzyme (LdE1); format: functional; set-up: scale not given: direction of the effect not stated beside the values; conditions: 30 µM
T2 sequence (whole entry): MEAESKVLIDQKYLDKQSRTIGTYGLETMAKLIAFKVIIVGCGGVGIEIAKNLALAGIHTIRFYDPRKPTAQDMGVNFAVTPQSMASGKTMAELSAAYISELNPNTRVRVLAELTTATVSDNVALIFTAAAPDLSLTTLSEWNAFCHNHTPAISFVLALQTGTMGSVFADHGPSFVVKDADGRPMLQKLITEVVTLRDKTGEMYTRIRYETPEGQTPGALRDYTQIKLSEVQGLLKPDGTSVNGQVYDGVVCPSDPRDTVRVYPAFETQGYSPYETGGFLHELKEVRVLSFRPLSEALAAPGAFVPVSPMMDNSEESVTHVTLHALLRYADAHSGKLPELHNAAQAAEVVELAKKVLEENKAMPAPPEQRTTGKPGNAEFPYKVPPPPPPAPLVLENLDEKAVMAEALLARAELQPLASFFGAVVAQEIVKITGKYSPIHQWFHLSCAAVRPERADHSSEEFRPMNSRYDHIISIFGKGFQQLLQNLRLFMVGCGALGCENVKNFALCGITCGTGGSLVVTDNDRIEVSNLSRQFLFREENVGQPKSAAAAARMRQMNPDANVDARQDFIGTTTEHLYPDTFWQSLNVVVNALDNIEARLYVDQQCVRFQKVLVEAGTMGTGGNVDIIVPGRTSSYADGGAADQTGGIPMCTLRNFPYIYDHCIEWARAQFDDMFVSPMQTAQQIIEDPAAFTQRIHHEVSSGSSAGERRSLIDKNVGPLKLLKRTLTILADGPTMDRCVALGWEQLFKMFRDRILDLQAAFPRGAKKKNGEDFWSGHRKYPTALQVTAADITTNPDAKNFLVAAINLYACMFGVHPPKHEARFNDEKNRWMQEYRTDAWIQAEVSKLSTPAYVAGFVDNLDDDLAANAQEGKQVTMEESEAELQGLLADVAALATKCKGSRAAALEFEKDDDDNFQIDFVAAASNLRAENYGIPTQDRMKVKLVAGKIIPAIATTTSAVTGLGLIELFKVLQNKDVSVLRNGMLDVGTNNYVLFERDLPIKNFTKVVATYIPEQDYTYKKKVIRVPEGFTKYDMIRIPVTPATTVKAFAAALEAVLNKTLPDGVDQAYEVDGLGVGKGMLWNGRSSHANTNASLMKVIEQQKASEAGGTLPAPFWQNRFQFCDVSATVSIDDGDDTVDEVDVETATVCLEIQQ

[4] = target: AMP-activated protein kinase, AMPK (Homo sapiens) (UniProt P54646+O43741+P54619+Q9UGJ0+Q9Y478+Q13131+Q9UGI9); assay: AMP-dependent Kinase enzyme assay. An in vitro enzyme assay that detects ADP turnover that is directly proportional to AMPK activity. This uses naive AMPK that is activated during the assay with MK-8722; format: functional; set-up: scale not given: direction of the effect not stated beside the values; conditions: 30 µM
[5] = target: Sialic acid-binding Ig-like lectin 9 (Homo sapiens) (UniProt Q9Y336); assay: Hs-Siglec9 ALPHAscreen SOP 20170721; set-up: scale not given: direction of the effect not stated beside the values; conditions: 10 µM
[6] = tested on: Trypanosoma cruzi; assay: Trypanosoma cruzi phosphomannomutase and mannose-1-phosphate guanylyltransferase assay; format: functional; set-up: scale not given: direction of the effect not stated beside the values; conditions: 10 µM
[7] = target: T3, Arginase-2, mitochondrial (Homo sapiens) (UniProt P78540); assay: in vitro enzyme assay to detect the production of urea directly proportional to the activity of Arginase II; format: functional; set-up: scale not given: in the data most compounds retested in dose-response had high values; conditions: 33.3 µM
T3 sequence (whole entry): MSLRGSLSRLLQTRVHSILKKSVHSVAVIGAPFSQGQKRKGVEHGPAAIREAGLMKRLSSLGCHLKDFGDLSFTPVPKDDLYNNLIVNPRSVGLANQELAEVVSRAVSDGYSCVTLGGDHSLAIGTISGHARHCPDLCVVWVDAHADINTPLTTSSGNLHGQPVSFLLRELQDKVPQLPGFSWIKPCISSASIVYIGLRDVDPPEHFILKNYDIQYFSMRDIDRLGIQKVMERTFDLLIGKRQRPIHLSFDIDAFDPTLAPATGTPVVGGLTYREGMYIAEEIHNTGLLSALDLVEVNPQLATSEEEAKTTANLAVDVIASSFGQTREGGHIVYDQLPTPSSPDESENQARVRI

[8] = target: T4, Proteasome subunit beta (Trypanosoma cruzi) (UniProt O96673); assay: Trypanosoma cruzi proteasome chymotrypsin-like activity (TcProtChymo) assay.; format: functional; set-up: scale not given: in the data most compounds retested in dose-response had high values; conditions: 9.37 µM
T4 sequence (whole entry): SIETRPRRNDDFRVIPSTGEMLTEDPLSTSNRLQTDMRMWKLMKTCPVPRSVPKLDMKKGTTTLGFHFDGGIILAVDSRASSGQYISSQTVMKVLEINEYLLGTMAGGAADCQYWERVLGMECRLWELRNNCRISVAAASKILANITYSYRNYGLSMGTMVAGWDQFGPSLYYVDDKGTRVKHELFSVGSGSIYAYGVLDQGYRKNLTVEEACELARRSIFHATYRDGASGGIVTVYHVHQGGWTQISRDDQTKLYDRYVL

[9] = species: Homo sapiens; assay: To identify inhibition of the IFN signalling (Jak-Stat) pathway via expression of an eGFP reporter gene under the control of an IFN-stimulated response element (ISRE) containing MxA promoter.; format: functional; set-up: scale not given: direction of the effect not stated beside the values; conditions: 30 µM
[10] = target: T5, Tyrosyl-tRNA synthetase, putative (Trypanosoma cruzi (strain CL Brener)) (UniProt Q4DSP6); assay: Trypanosoma cruzi tyrosyl tRNA synthetase (TcYRS) _High Tyrosine SOP; format: functional; set-up: scale not given: in the data most compounds retested in dose-response had high values; conditions: 30 µM
T5 sequence (whole entry): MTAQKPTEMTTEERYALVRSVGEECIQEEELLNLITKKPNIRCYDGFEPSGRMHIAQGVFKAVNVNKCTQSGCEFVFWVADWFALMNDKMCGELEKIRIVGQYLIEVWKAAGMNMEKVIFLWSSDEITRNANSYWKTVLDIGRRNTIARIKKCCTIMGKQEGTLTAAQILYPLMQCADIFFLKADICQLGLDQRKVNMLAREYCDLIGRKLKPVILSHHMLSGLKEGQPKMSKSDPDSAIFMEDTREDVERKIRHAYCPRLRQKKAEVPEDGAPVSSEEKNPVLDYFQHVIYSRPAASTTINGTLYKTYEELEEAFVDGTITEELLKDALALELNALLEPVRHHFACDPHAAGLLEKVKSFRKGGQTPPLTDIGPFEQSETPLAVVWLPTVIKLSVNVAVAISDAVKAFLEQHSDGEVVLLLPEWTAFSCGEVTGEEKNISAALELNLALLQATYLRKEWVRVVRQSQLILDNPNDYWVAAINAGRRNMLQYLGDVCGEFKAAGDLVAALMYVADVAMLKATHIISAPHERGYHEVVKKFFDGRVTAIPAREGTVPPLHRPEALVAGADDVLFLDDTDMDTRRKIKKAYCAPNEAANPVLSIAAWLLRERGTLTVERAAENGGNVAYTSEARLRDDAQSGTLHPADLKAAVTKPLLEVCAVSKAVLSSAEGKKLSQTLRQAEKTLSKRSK

[11] = target: T5, Tyrosyl-tRNA synthetase, putative (Trypanosoma cruzi (strain CL Brener)); assay: Trypanosoma cruzi tyrosyl tRNA synthetase (TcYRS) SOP; format: functional; set-up: scale not given: direction of the effect not stated beside the values; conditions: 30 µM
[12] = target: Chromo domain-containing protein 1 (Saccharomyces cerevisiae (strain ATCC 204508 / S288c) (Baker's yeast)) (UniProt P32657); assay: ScCHD-1 Enzyme Inhibition Assay; format: functional; set-up: scale not given: in the data most compounds retested in dose-response had high values; conditions: 30 µM
Sequence of Chromo domain-containing protein 1 (Saccharomyces cerevisiae (strain ATCC 204508 / S288c) (Baker's yeast)) (P32657 whole entry, the tested form may be a part): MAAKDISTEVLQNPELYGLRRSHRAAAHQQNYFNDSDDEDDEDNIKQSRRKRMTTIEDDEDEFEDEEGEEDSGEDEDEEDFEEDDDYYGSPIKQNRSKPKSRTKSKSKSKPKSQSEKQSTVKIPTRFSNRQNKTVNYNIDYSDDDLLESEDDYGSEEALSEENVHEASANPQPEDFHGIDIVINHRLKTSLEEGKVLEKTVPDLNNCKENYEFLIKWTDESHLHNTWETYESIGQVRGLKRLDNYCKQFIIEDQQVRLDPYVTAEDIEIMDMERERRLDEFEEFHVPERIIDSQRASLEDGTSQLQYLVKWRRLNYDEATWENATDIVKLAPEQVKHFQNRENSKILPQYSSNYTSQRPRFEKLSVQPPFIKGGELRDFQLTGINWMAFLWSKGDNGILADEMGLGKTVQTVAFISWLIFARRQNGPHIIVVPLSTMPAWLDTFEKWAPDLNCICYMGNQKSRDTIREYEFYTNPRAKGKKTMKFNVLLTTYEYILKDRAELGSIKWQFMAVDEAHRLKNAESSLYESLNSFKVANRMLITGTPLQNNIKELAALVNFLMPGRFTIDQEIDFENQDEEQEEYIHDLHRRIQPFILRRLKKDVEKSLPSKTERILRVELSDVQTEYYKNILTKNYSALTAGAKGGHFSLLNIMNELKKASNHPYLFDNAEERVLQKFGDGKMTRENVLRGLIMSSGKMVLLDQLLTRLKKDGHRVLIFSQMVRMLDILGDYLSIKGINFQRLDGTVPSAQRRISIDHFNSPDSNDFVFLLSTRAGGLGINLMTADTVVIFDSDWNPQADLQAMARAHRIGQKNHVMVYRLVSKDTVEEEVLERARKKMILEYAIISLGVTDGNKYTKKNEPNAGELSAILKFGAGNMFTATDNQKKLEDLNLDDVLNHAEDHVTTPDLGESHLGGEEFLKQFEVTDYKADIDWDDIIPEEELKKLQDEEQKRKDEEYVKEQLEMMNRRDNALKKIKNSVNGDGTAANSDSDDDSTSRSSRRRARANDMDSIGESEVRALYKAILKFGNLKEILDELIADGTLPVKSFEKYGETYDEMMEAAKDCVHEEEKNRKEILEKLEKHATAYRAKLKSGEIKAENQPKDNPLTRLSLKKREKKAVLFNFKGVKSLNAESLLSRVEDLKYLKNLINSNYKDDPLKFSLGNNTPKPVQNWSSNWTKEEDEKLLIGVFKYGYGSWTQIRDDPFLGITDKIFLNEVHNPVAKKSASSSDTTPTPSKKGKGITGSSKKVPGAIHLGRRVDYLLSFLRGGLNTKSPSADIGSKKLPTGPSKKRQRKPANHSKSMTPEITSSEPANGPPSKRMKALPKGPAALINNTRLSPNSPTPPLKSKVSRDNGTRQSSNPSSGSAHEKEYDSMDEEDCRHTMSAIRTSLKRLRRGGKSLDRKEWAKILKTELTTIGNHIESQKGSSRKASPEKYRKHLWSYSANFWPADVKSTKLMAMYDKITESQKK

Sequence of Protein translocase subunit SecA (Escherichia coli (strain K12)) (P10408 whole entry): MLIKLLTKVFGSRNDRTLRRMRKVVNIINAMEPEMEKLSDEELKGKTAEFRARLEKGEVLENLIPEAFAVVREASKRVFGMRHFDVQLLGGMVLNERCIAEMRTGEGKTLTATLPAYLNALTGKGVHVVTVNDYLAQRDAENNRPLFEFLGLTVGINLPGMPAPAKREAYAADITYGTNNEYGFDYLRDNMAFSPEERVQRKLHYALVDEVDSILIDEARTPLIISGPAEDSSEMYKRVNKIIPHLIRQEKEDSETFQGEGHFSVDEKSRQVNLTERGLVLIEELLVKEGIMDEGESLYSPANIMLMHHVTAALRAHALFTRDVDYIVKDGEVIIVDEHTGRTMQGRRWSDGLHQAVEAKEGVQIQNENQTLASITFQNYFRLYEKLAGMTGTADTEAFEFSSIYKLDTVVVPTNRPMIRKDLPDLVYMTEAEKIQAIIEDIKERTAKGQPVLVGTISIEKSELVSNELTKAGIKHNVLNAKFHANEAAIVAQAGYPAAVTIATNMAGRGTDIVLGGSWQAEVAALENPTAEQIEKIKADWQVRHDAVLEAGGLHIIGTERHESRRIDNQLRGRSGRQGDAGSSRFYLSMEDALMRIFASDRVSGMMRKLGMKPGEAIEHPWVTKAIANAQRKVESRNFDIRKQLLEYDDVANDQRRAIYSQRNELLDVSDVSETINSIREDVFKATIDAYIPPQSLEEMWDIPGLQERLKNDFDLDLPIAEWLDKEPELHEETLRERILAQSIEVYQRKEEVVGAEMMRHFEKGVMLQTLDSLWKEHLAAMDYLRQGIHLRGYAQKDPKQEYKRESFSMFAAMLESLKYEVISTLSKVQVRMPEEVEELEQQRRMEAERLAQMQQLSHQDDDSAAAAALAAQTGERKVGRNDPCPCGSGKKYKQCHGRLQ
Sequence of Sialic acid-binding Ig-like lectin 9 (Homo sapiens) (Q9Y336 whole entry): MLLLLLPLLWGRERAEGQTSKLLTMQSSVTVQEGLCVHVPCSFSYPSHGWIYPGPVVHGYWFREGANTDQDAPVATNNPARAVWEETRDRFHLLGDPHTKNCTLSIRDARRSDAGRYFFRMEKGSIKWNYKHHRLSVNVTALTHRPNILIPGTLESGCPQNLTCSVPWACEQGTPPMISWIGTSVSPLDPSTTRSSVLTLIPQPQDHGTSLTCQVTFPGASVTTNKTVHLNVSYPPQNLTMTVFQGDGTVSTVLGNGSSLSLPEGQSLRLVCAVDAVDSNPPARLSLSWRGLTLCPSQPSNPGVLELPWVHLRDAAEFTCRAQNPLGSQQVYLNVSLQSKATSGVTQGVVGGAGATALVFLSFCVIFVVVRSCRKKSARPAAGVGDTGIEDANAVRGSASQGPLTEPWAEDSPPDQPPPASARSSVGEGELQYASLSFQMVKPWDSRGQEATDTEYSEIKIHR

Q: What does the source list for `Fc1cccc(N2C[C@H]3CCN(c4cccnc4)C[C@H]3C2)c1`?
A: PXC50 ([1]; MAX_EFFECT 35.84229391): < 4; PXC50 ([1]; MAX_EFFECT 42.57425743): < 4; PXC50 ([1]; MAX_EFFECT 45.65217391): < 4; Percent Effect [2]: -5.24%; Percent Effect [3]: -27%; Percent Effect [4]: 0.0628%; Percent Effect [5]: -4.58%; Percent Effect [6]: -1.95%; Percent Effect [7]: -1.67%; Percent Effect [8]: 9.38%; Percent Effect [9]: 31.8%; Percent Effect [10]: 23.8%; Percent Effect [11]: 25.6%; Percent Effect [12]: 3.63%

Q: For `Oc1ccc(N(CCc2ccccc2)CCn2cncn2)cc1`, which PXC50 ([1]; BOTTOM 3.490457709, HILLSLOPE 3.448426001, MAX_EFFECT 80.53691275, TOP 87.69859371) is on record?
A: The PXC50 was 4.3.

Q: What about the PXC50 ([1]; BOTTOM 4.951266088, HILLSLOPE 3.910237354, MAX_EFFECT 63.19444444, TOP 100.0) of the same compound?
A: Its PXC50 is 4.05.

Q: What about the PXC50 ([1]; MAX_EFFECT 6.53907496) of the same compound?
A: Its PXC50 is less than 4.

Q: What about the PXC50 ([1]; MAX_EFFECT 12.85988484) of the same compound?
A: Its PXC50 is less than 4.

Q: What about the PXC50 ([1]; MAX_EFFECT 66.72443674) of the same compound?
A: The PXC50 was less than 4.

Q: With `CC(C)Cc1ncc(CNc2cnccc2CO)s1` as the compound, how does the PXC50 ([1]; MAX_EFFECT 2.711323764) read?
A: The PXC50 was less than 4.

Q: And the PXC50 ([1]; MAX_EFFECT 4.081632653)?
A: The PXC50 was less than 4.

Q: And the PXC50 ([1]; MAX_EFFECT 4.798464491)?
A: The PXC50 was less than 4.

Q: And the PXC50 ([1]; MAX_EFFECT 7.246376812)?
A: The PXC50 was less than 4.

Q: What about the PXC50 ([1]; MAX_EFFECT 9.632224168) of the same compound?
A: Its PXC50 is less than 4.
